About 20,000 (21%) of roughly 96,000 compounds were called active. Only a sample is shown. A number with no mark means an inactive call.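 Rule for the calls: active = CYP2C19 inhibition above a set limit at 5 µM in the primary screen (cut at about 50% in these data); inactive = the rest.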
Each compound was assayed against Cytochrome P450 2C19 (Homo sapiens) (UniProt P33261) (assay: blockers of cytochrome P450 2C19 activity – biochemical, luminescence, ADME assay, primary screen (AID 778;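 note: plate controls were negative control wells for no effect and 2.5 mM tranylcypromine positive control for full effect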)). Details: CYP2C19 Supersomes, luciferin-H EGE luminescence, 30 min; at 5 µM; stronger effect = higher value.
Chain of Cytochrome P450 2C19 (Homo sapiens) (P33261 whole entry, looked up): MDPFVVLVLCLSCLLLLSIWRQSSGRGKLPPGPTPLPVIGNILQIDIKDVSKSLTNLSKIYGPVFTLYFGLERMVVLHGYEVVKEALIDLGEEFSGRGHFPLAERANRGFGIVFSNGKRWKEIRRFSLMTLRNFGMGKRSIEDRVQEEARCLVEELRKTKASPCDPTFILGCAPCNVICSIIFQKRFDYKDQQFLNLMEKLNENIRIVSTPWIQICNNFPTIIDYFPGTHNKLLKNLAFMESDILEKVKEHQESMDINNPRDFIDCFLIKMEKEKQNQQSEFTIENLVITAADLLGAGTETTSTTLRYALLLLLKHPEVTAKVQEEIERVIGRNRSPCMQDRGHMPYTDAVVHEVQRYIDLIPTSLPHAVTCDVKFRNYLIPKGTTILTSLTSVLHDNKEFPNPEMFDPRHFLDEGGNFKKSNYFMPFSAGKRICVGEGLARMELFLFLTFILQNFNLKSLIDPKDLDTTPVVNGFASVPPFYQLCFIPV
Work on `CCN=C1SC(CC(=O)Nc2ccc(C)cc2)C(=O)N1CC` (stereo not drawn) yielded an inhibition of 38.5%. `COc1ccc(-c2nc(CS(=O)CC(=O)NCc3cccnc3)c(C)o2)cc1OC` (stereo not drawn) showed an inhibition of 24.2%. In the case of `O=C(CSc1nnc(-c2ccco2)o1)NCC(=O)c1ccccc1`, the inhibition is reported as 0.5%. `O=C(Cn1ccc([N+](=O)[O-])n1)NCc1cccs1` was tested, and the inhibition was 0.6%. `CCOc1ccc(/C(O)=C2/C(=O)C(=O)N(Cc3cccnc3)C2c2ccc(N(C)C)cc2)c(C)c1` (stereo not drawn) gave an inhibition of 3.8%. In the case of `CC(C)c1nnc(NC(=O)C2CCCN2S(=O)(=O)c2ccc(Cl)cc2)s1` (stereo not drawn), the inhibition is reported as 17.2%. Compound `O=C(NC1CCCCC1)n1c(=O)oc2cc(S(=O)(=O)N3CCCCC3)ccc21` has an inhibition of 6.9%. In the case of `S=C(NCCC1=CCCCC1)Nc1ccccc1`, the inhibition is reported as 46.9%. For `CCOC(=O)C1(S(=O)(=O)c2ccc(Cl)cc2)CCN(Cc2ccccc2)CC1`, the inhibition was 42.5%. With `Cn1c(=O)c2c(nc(SCCNS(=O)(=O)c3ccccc3)n2C)n(C)c1=O` the inhibition was 73.3% (active). For `CCOc1ccc(S(=O)(=O)Nc2nc3cc(OC)ccc3s2)cc1`, the inhibition was 16.3%. Compound `CCOc1ccc2cc(C#N)c(SCC(=O)OC)nc2c1` has an inhibition of 4.1%. With `CCCCc1nnc(NC(=O)CSc2nc(C)cc(=O)[nH]2)s1` the inhibition was 4.3%. `c1ccc2c(CNn3cnnc3)cccc2c1` was tested, and the inhibition was 26.1%. `O=C(CCN1C(=O)C2C3C=CC(C3)C2C1=O)Nc1ccccc1F` (stereo not drawn) was tested, and the inhibition was 56.5% (active). `O=C1CSC(c2ccccc2)N1c1nc(-c2ccc(Cl)cc2Cl)cs1` (stereo not drawn) showed an inhibition of -2.8%. With `COC(=O)c1ccc(NC(=O)CSc2nnc(-c3ccncc3)n2C)cc1` the inhibition was 54.6% (active). Work on `COCCn1c(=O)[nH]c2cc(C(=O)NCc3cccnc3)ccc2c1=O` yielded an inhibition of 3.1%. `O=C(NCc1cn2ccsc2n1)Nc1cccc(Cl)c1` showed an inhibition of 13.3%. `CCOCCN(C=O)c1cccc(OC)c1` showed an inhibition of 26.6%. For `C=CCn1c(SCC(=O)c2c(N)n(C)c(=O)n(C)c2=O)nc2sc(CC)cc2c1=O`, the inhibition was 1.3%. Work on `Nn1cnnc1N/N=C/c1cc([N+](=O)[O-])c(Cl)cc1Cl` yielded an inhibition of 15.9%. `FC(F)(F)c1cccc(NC(=S)Nc2cccc(Cl)c2)c1` was tested, and the inhibition was 74.9% (active). In the case of `Cn1cccc1Cc1nnc(SCC(=O)NCc2ccc3c(c2)OCO3)n1CCc1ccccc1`, the inhibition is reported as 88.3% (active). For `O=C(CN1C(=O)C2C3C=CC(C3)C2C1=O)NCCc1ccccc1Cl` (stereo not drawn), the inhibition was 23.5%. With `Cc1ccc(-c2nn(-c3ccccc3)cc2CN(Cc2ccccc2)C(=O)CCC(=O)O)o1` the inhibition was 23.4%. `Cc1cc(NC(=O)COn2nnc3ccccc32)no1` was tested, and the inhibition was 28.7%. For `CCCNC(=O)c1c(N)n(-c2ccc(S(N)(=O)=O)cc2)c2nc3ccccc3nc12`, the inhibition was -13.2%. With `O=C(Nc1ccc(Br)cc1)C1CCC(=O)N1Cc1ccccc1Cl` (stereo not drawn) the inhibition was 96.4% (active). `Cc1oc2nc(SCC(=O)NCc3cccnc3)nc(N)c2c1C` gave an inhibition of 8%. `COc1ccc(-n2c(SCC(=O)OC(C)C)nnc2-c2ccccn2)cc1` gave an inhibition of 12%. In the case of `C=CCNc1nc(C)nc(OC)n1`, the inhibition is reported as -16.5%. `CCOc1ccc2[nH]c(=O)c(CN(CCCO)C(C)=O)cc2c1` gave an inhibition of -11.4%. With `CCOc1cc(C(=O)N2CCc3cc(OC)c(OC)cc3C2)ccc1OC(F)F` the inhibition was 51.6% (active). `C=C(C)COc1ccc(-c2n[nH]c(C)c2-c2ccccc2OC)c(O)c1` showed an inhibition of 43.5%. For `COc1ccc(NC(=O)CSc2nc(N)c(-c3ccccc3)c(=O)[nH]2)cc1`, the inhibition was 2%. `COc1ccc(CCN2CNc3c(c(=O)n(C)c(=O)n3C)C2)cc1OC` was tested, and the inhibition was -22.1%. For `C#CCN1CC(C)/C(=N/O)CC1C` (stereo not drawn), the inhibition was -17%. With `C/C(=C\c1ccco1)C1Nc2cccc3cccc(c23)N1` the inhibition was 72.8% (active). With `Cc1ccc(C(C(=O)NCc2ccco2)N(CC2CCCO2)C(=O)Cn2nnc3ccccc32)cc1` (stereo not drawn) the inhibition was 17.2%. For `Cc1ccc(Cn2c(C)nc3c(c2=O)c2nc4ccccc4nc2n3Cc2ccco2)cc1`, the inhibition was 28%. Work on `CCOc1ccc(CCNC(=O)C2CCN(c3ccc(N4CCOCC4)nn3)CC2)cc1OCC` yielded an inhibition of 13.9%. In the case of `COc1ccc(OC)c(S(=O)(=O)Nc2ccccc2F)c1`, the inhibition is reported as 85.9% (active). For `Cc1cc2ccccc2n1CCNC(=O)COc1ccc2ccccc2c1`, the inhibition was 14.5%. Compound `CCCOc1ccc(-c2nc(N)n[nH]2)cc1` has an inhibition of 5.8%. With `CCN(Cc1ccccc1)C(=O)CSc1nc(C)cc2c1C(=O)OC2` the inhibition was 72.3% (active). Work on `O=C(O)CC(Cn1cnnn1)c1ccccc1` (stereo not drawn) yielded an inhibition of -11.5%. `CC(C)N(C(=O)Cn1c(SCC(=O)N2CCN(c3ccccc3)CC2)nc2ccccc21)C(C)C` showed an inhibition of 6.9%. For `C=C(C)Cn1c(C)cc(C)c(S(=O)(=O)c2ccccc2C)c1=O`, the inhibition was 19.6%. `CC1CCc2c(sc3nc4n(c(=O)c23)CCS4)C1` (stereo not drawn) was tested, and the inhibition was -6.7%. Compound `O=C1CC(NNc2ccccc2)C(=O)N1c1cccc(Cl)c1` (stereo not drawn) has an inhibition of 18.7%. Compound `COc1ccc(CCN(C(=O)COc2ccccc2)c2nc(-c3ccccc3)cs2)cc1OC` has an inhibition of 35.3%. `COc1ccc(-n2c(Cc3cccn3C)nnc2SCC(=O)Nc2cc(C)cc(C)c2)cc1` showed an inhibition of 20.6%. `CCCSc1nsc(N)n1` gave an inhibition of 15.5%. `N#CCSc1nc2c(c(=O)n1Cc1ccccc1)C1(CCCC1)Cc1ccccc1-2` was tested, and the inhibition was -19%. Work on `COc1ccc(-c2[nH]nc3c2C(c2ccncc2)C(C#N)=C(N)O3)cc1` (stereo not drawn) yielded an inhibition of -1.2%. `COC(=O)c1sccc1NC(=O)c1csc2c1CCCC2` gave an inhibition of 4.9%. `Cc1ccc(S(=O)(=O)NCCN2CCOCC2)cc1C` gave an inhibition of 24.8%. `Cc1cc(C)c(C#N)c(SCc2ccccc2C(=O)O)n1` was tested, and the inhibition was -6%. With `Cc1cccc(OCc2nnc(SCn3nnc4ccccc4c3=O)o2)c1` the inhibition was 31.6%. `Cc1nn2c(c1-c1ccccc1)N=C(c1ccco1)CC2c1ccccc1` (stereo not drawn) was tested, and the inhibition was 66.2% (active). `CCC1CCCCN1CCCNC(=O)Cn1nc(-c2ccccc2)ccc1=O` (stereo not drawn) showed an inhibition of -1.3%. `CCCC(=O)N(CCc1ccccc1)Cc1nc2ccccc2c(=O)[nH]1` was tested, and the inhibition was 53.5% (active).

— PubChem BioAssay AID778 (Sanford-Burnham Center for Chemical Genomics, 2007)
